Source: PubChem BioAssay
Results with a measured potency or affinity are listed apart. Activity calls are given as the source filed them. Cut-off not given; nearly all actives show IC50 up to about 0.91 µM.

What follows are compounds tested against Calcium-dependent protein kinase 4 (Plasmodium falciparum (isolate 3D7)) (UniProt Q8IBS5) (assay: PfCDPK4 kinase inhibitors, biochemical, TCAMS library (AID 1159588)). Conditions: recombinant PfCDPK4, Kinase-Glo ATP depletion luminescence.
Calcium-dependent protein kinase 4 (Plasmodium falciparum (isolate 3D7)), sequence (Q8IBS5 whole entry, looked up): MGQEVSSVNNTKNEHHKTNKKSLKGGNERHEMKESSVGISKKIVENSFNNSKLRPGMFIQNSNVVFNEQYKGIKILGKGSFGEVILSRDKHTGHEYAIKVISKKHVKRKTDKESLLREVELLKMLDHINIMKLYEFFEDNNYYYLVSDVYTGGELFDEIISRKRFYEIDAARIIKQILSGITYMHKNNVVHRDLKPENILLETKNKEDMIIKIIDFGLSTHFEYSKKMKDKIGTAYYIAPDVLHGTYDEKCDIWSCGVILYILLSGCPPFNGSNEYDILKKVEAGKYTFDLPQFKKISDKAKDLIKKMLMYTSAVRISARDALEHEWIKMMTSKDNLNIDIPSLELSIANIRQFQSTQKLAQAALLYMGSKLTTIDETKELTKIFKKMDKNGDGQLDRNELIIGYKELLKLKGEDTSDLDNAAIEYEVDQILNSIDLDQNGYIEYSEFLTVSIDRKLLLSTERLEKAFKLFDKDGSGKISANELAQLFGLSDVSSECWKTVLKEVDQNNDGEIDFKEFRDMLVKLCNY

outcome, inactive:
CC(Sc1nc2sccc2c(=O)n1C)C(=O)Nc1ccc2c(c1)OCO2 (stereo not given)
CCN(CC)S(=O)(=O)c1cc(-c2ccc(=O)n(CC(=O)c3ccc(C)cc3)n2)ccc1C
O=c1ccc2ccc(F)c3c2n1CC3CN1CCC(NCc2ccc(-c3cccc(Cl)c3)nc2)CC1 (stereo not given)
CCOc1cccc(C(=O)Nc2cccc(CN3CCCN(Cc4cccc(O)c4)CC3)c2)c1
COc1ccc(-c2ccc(NC(=O)c3cccc(F)c3)cc2)cc1CN1CCCN(C)CC1
Cc1ccc(Cl)cc1NC(=O)c1c(-c2ccccc2Cl)noc1C
CC[C@H](C)CNC(=O)c1cncc(-c2ccc(CN3CCC(N4CCCC4)CC3)cc2)c1
COc1ccc(NC(=O)/C=C/c2ccccc2Cl)cc1OCCN1CCC(O)(c2ccc(Cl)c(C(F)(F)F)c2)CC1
O=[N+]([O-])c1ccc(Nc2nc(NN=Cc3cccc(O)c3)nc(N3CCCC3)n2)cc1
CC(C)NCc1ccc(-c2ccc(NC(=O)c3ccc(Cl)cc3)cc2)cc1
Cc1c(C(=O)N(C)C)sc2c1c(=O)n(Cc1ccccc1)c(=O)n2CC(=O)Nc1ccccc1F
COc1ccc(CNC2Cc3ccccc3C2)cc1-c1ccc(S(=O)(=O)NCCc2ccccn2)s1
COc1cc(NC(=O)Nc2cccc3ccccc23)c(OC)cc1Cl
CCOC(=O)c1sc(C(C)Nc2ccccc2)nc1-c1ccccc1 (stereo not given)
COc1ccc(-c2cccc(CNC3CCN(C)CC3)c2)cc1S(=O)(=O)NCc1ccccc1
Cc1cc(C)cc(N2C(N)=NC(N)=NC2(C)C)c1
Nc1ncc(-c2ccc(Cl)c(Cl)c2)c(N)n1
COc1ccccc1C1CCN(C2CCC(NC(=O)/C=C/c3ccc(C(F)(F)F)cc3)CC2)CC1 (stereo not given)
CCOc1cc(Cc2cnc(N)nc2N)cc(OC)c1OC
COc1ccc(C=Cc2cc(N)c3ccccc3n2)cc1Br
COc1ccc(NS(=O)(=O)c2cc(NC(=O)Cn3ccccc3=O)ccc2N2CCCCC2)cc1
NC1CCCN(Cc2ccc(-c3ccc(-c4nc5ccccc5[nH]4)s3)cc2)C1 (stereo not given)
Clc1ccc(-c2ncc(-c3ccncc3)[nH]2)cc1Cl
CN(C)CCNCc1ccc(-c2ccc(-c3nc4ccc(F)cc4[nH]3)cc2)cc1
O=[N+]([O-])c1cccc(CNCC2CCN(Cc3ccc(-c4ccccc4)cc3)CC2)c1
